According to PubChem BioAssay (NCATS):
Several values for one entry are separate records, joined by “and”; a condition that tells them apart may be missing. Equal entries are not always repeated. Results filed as inconclusive are left out. Activity calls are given as the source filed them. The call rests on the fitted dose curve; in most records, active means well fitted curve in the direction sought with a large enough effect; inconclusive means small, poorly fitted or top-dose-only effect, or another doubt; inactive means no such curve, though single readings can be large; an effect the other way counts as inactive or inconclusive.

Assays:
[1] = qHTS of pediatric cancer cell lines to identify multiple opportunities for drug repurposing: Primary screen for Rh18 cells (AID 1347102); further: nearly all actives have a fitted effect of over 65% in size; further: potency means the concentration at half of the fitted maximal effect
Outline: (§1)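 Viability after 48 h compound treatment at 37C, 500-1,000 cells/well, read as ATP luminescence with CellTiter-Glo. Primary screens used 11-point (MIPE, 0.78 nM-46 µM) or 8-point (NPC, 0.59 nM-46 µM) final concentrations; follow-up screens used 11-point dilutions.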

[2] = qHTS of pediatric cancer cell lines to identify multiple opportunities for drug repurposing: Primary screen for OHS-50 cells (AID 1347103); further: nearly all actives have a fitted effect of over 40% in size; further: potency means the concentration at half of the fitted maximal effect
Outline: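 Cells (500-1,000/well) rested 5 h, then received compounds for 48 h; metabolically active cells were measured by CellTiter-Glo luminescence. Final concentrations spanned up to 46 µM (MIPE, 11-point) or 0.59 nM-46 µM (NPC, 8-point) in primary screens, 11-point in follow-ups.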

[3] = qHTS of pediatric cancer cell lines to identify multiple opportunities for drug repurposing: Primary screen for RD cells (AID 1347104); further: nearly all actives have a fitted effect of over 55% in size; further: potency means the concentration at half of the fitted maximal effect
Outline: (§2)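 ATP-based luminescence (CellTiter-Glo) quantifies viability after a 48-hour exposure. Compounds are dosed across 8 or 11 final concentrations; DMSO and 2.3 µM bortezomib serve as controls.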

[4] = qHTS of pediatric cancer cell lines to identify multiple opportunities for drug repurposing: Primary screen for MG 63 (6-TG R) cells (AID 1347105); further: nearly all actives have a fitted effect of over 50% in size; further: potency means the concentration at half of the fitted maximal effect
Outline: as §2

[5] = qHTS of pediatric cancer cell lines to identify multiple opportunities for drug repurposing: Primary screen for control Hh wild type fibroblast cells (AID 1347106);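 further: series mostly up to about 46 µM; a drop in luminescence marks cytotoxicity and a rise apparent proliferation; nearly all actives have a fitted effect of over 55% in size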
Outline: as §1

[6] = qHTS of pediatric cancer cell lines to identify multiple opportunities for drug repurposing: Primary screen for Rh30 cells (AID 1347107); further: series mostly up to about 46 µM; nearly all actives have a fitted effect of over 75% in size
Outline: as §1

[7] = qHTS of pediatric cancer cell lines to identify multiple opportunities for drug repurposing: Confirmatory screen for A673 cells (AID 1347110); further: nearly all actives have a fitted effect of over 65% in size; further: potency means the concentration at half of the fitted maximal effect
Outline: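 qHTS titration format: primary MIPE 0.78 nM-46 µM (11 pts), NPC 0.59 nM-46 µM; confirmation 11 pts. 48 h, CTG luminescence.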

[8] = qHTS of pediatric cancer cell lines to identify multiple opportunities for drug repurposing: Confirmatory screen for BT-12 cells (AID 1347112); further: nearly all actives have a fitted effect of over 55% in size
Outline: as §1

[9] = qHTS of pediatric cancer cell lines to identify multiple opportunities for drug repurposing: Confirmatory screen for TC32 cells (AID 1347118); further: nearly all actives have a fitted effect of over 65% in size; further: potency means the concentration at half of the fitted maximal effect
Outline: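 TC32 cells, 500-1,000/well in growth medium, compound-treated 48 h at 37 °C; viability from CellTiter-Glo luminescence. Primary screen: MIPE 11-point (0.78 nM–46 µM final), NPC 8-point (0.59 nM–46 µM final); confirmatory at 11-point dilutions.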

[10] = qHTS of pediatric cancer cell lines to identify multiple opportunities for drug repurposing: Confirmatory screen for control Hh wild type fibroblast cells (AID 1347121); further: nearly all actives have a fitted effect of over 70% in size
Outline: as §1

[11] = qHTS of pediatric cancer cell lines to identify multiple opportunities for drug repurposing: Primary screen for Rh41 cells (AID 1347108);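 further: series mostly up to about 46 µM; luminescence drop marks cytotoxic hits; nearly all actives have a fitted effect of over 70% in size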
Outline: as §2

[12] = qHTS of pediatric cancer cell lines to identify multiple opportunities for drug repurposing: Confirmatory screen for NB1643 cells (AID 1347109); further: nearly all actives have a fitted effect of over 45% in size; further: potency means the concentration at half of the fitted maximal effect
Outline: as §1

[13] = qHTS of pediatric cancer cell lines to identify multiple opportunities for drug repurposing: Confirmatory screen for LAN-5 cells (AID 1347113); further: nearly all actives have a fitted effect of over 65% in size
Outline: as §1

[14] = qHTS of pediatric cancer cell lines to identify multiple opportunities for drug repurposing: Confirmatory screen for NB-EBc1 cells (AID 1347115); further: nearly all actives have a fitted effect of over 45% in size
Outline: as §1

[15] = qHTS of pediatric cancer cell lines to identify multiple opportunities for drug repurposing: Confirmatory screen for SJ-GBM2 cells (AID 1347116); further: nearly all actives have a fitted effect of over 60% in size
Outline: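 Viability measured as metabolically active cells via CellTiter-Glo luminescence following 48 hours of compound exposure, 11-point dilutions in confirmatory testing. 500-1,000 cells/well plated 5 hours before dosing; controls were DMSO and 2.3 µM bortezomib.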

[16] = qHTS of pediatric cancer cell lines to identify multiple opportunities for drug repurposing: Confirmatory screen for MG 63 (6-TG R) cells (AID 1347119); further: nearly all actives have a fitted effect of over 55% in size; further: potency means the concentration at half of the fitted maximal effect
Outline: as §1

[17] = qHTS of pediatric cancer cell lines to identify multiple opportunities for drug repurposing: Confirmatory screen for U-2 OS cells (AID 1347122); further: nearly all actives have a fitted effect of over 65% in size; further: potency means the concentration at half of the fitted maximal effect
Outline: as §1

[18] = qHTS of pediatric cancer cell lines to identify multiple opportunities for drug repurposing: Confirmatory screen for Rh41 cells (AID 1347123);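 further: 48 h compound exposure; nearly all actives have a fitted effect of over 60% in size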; further: potency means the concentration at half of the fitted maximal effect
Outline: as §1

[19] = qHTS of pediatric cancer cell lines to identify multiple opportunities for drug repurposing: Confirmatory screen for SK-N-MC cells (AID 1347111);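 further: cells exposed to compound for 48 h before the readout; nearly all actives have a fitted effect of over 70% in size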; further: potency means the concentration at half of the fitted maximal effect
Outline: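 SK-N-MC cells at 500-1,000 cells/well in growth media were pre-incubated 5 h, then exposed to compounds at 11-point dilutions for 48 h at 37 degrees C, 5% CO2. Viability was read as CellTiter-Glo luminescence.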

[20] = qHTS of pediatric cancer cell lines to identify multiple opportunities for drug repurposing: Confirmatory screen for BT-37 cells (AID 1347117); further: nearly all actives have a fitted effect of over 55% in size
Outline: as §1

Measured: Potency

Cn1cnc([N+](=O)[O-])c1Sc1ncnc2nc[nH]c12
inactive: [1] | [3] | [4] | [5] | [6] | [8] | [10]
active: [2] 1.4 µM and 3.47 µM and 3.06 µM | [7] 1.89 µM | [9] 1.34 µM

CC(C)OC(=O)C1=CN(C(=O)c2ccc(F)c(F)c2)CC(C)(C)c2c1[nH]c1ccccc21
inactive: [1] | [2] | [3] | [4] | [5] | [6]

NC(N)=NC(=O)c1nc(Cl)c(N)nc1N
active: [7] 1.17 µM | [17] 7.37 µM
not listed: [9] | [19] | [20]
inactive: all other assays above

CC(c1cc2ccccc2s1)N(O)C(N)=O (centres undefined)
inactive: [1] | [2] | [3] | [4] | [5] | [6]

CNC[C@H](O)c1cccc(O)c1
inactive: [1] | [2] | [3] | [4] | [5] | [6] | [11]

CC(=O)Oc1ccccc1C(=O)O
inactive: [1] | [2] | [3] | [4] | [5]

Cc1cc2c(C(C)C)c(O)c(O)c(C=O)c2c(O)c1-c1c(C)cc2c(C(C)C)c(O)c(O)c(C=O)c2c1O
active: [1] 23.5 µM | [2] 11 µM and 19.3 µM | [3] 26.6 µM and 29.6 µM | [4] 21.1 µM and 23.5 µM
inactive: [5]

Fc1ccc(Cl)cc1-c1nc(Nc2ccncc2)c2nccnc2n1
inactive: [1] | [2] | [3] | [4] | [5] | [6]

O=c1n(CCCN2CCN(c3cccc(Cl)c3)CC2)nc2ccccn12
inactive: [1] | [2] | [3] | [4] | [5] | [6] | [11]

Cc1[nH]c(=O)c(C#N)cc1-c1ccncc1
inactive: [1] | [2] | [3] | [4] | [5]

Cc1cnc(NC(=O)C2=C(O)c3ccccc3S(=O)(=O)N2C)s1
inactive: [1] | [2] | [3] | [4] | [5] | [6] | [11]

COc1ccc([C@@H]2CC(=O)c3c(O)cc(O[C@@H]4O[C@H](CO[C@@H]5O[C@@H](C)[C@H](O)[C@@H](O)[C@@H]5O)[C@@H](O)[C@H](O)[C@@H]4O)cc3O2)cc1O
inactive: [1] | [2] | [3] | [4] | [5]

COc1ccccc1-c1cccc(-c2c(O)c3cc(C#N)c(Cl)cc3[nH]c2=O)c1
inactive: [1] | [2] | [3] | [4] | [5] | [6] | [11]

NC(=O)c1ccc(-c2nc(-c3ccc4c(c3)OCO4)c(-c3ccccn3)[nH]2)cc1
inactive: [1] | [2] | [3] | [4] | [5] | [6] | [11]

CCCCNc1cc(C(=O)O)cc(S(N)(=O)=O)c1Oc1ccccc1
inactive: [1] | [2] | [3] | [4] | [5]

OC(CN1CCC(Cc2ccc(F)cc2)CC1)c1ccc(Cl)cc1 (centres undefined)
active: [7] 3.69 µM
not listed: [9] | [11] | [12] | [17] | [18] | [19] | [20]
inactive: all other assays above

Nc1ccc(S(=O)(=O)Nc2ccnn2-c2ccccc2)cc1
inactive: [1] | [2] | [3] | [4] | [5]

COc1ccc(-c2c(-c3ccc(O)cc3O)n[nH]c2C)cc1
inactive: [1] | [3] | [4] | [5]
active: [2] 44.4 µM

CC1(C)SCCN(S(=O)(=O)c2ccc(OCC#CCO)cc2)[C@@H]1C(=O)NO
inactive: [1] | [2] | [3] | [4] | [5] | [6]

NC(=O)c1cnccn1
inactive: [1] | [2] | [3] | [4] | [5] | [6] | [11]

O=C(O)COCCN1CCN(C(c2ccccc2)c2ccc(Cl)cc2)CC1 (centres undefined)
inactive: [1] | [2] | [3] | [4] | [5] | [6] | [11]

CC(C[N+](C)(C)C)OC(N)=O (centres undefined)
inactive: [1] | [2] | [3] | [4] | [5] | [6] | [11]

CCCC(CCC)C(=O)O
inactive: [1] | [2] | [3] | [4] | [5] | [6] | [11]

Clc1cccc(Cl)c1NC1=NCCN1
inactive: [1] | [2] | [3] | [4] | [5]

Cc1[nH]c(=O)c(C#N)cc1-c1ccc2nccn2c1
inactive: [1] | [2] | [3] | [4] | [5] | [6] | [11]

Oc1ccc(C2CNCCc3c2cc(O)c(O)c3Cl)cc1 (centres undefined)
inactive: [1] | [2] | [3] | [4] | [5] | [6] | [11]

O=c1[nH]cnc2[nH]ncc12
inactive: [1] | [3] | [4] | [5] | [6] | [11]
active: [2] 21.7 µM

O=C1CCC(N2C(=O)c3ccccc3C2=O)C(=O)N1 (centres undefined)
inactive: [1] | [2] | [3] | [4] | [5] | [6]

OCCn1cc(-c2cnc3nnn(Cc4ccc5ncccc5c4)c3n2)cn1
inactive: [1] | [2] | [3] | [4] | [5] | [6]

O=NN(CCCl)C(=O)NCCCl
active: [7] 16.5 µM | [16] 20.8 µM
not listed: [9] | [14] | [19] | [20]
inactive: all other assays above

CCOc1cc(C(=O)Nc2ccc(Cl)c(-c3nc4ccccc4[nH]3)c2)cc(OCC)c1OCC
inactive: [1] | [2] | [4]
active: [3] 2.96 µM

Nc1nc2c(ncn2COCCO)c(=O)[nH]1
not listed: [7] | [11] | [20]
inactive: all other assays above

CCN(c1ccccc1)c1cc(NC)[n+](C)c(C)n1
inactive: [1] | [2] | [3] | [4] | [5] | [6] | [11]

C[C@]12CC[C@H](O)CC1=CC[C@@H]1[C@H]2CC[C@]2(C)C(c3cccnc3)=CC[C@H]12
inactive: [1] | [2] | [3] | [4] | [5] | [6] | [11]

NC[C@H](O)c1ccc(O)c(O)c1
inactive: [1] | [2] | [3] | [4] | [5] | [6] | [11]

NCCCC(N)(C(=O)O)C(F)F (centres undefined)
not listed: [6] | [9]
inactive: all other assays above

CCC(=O)N[C@H]1CC[C@H](C(=O)N(C)c2ccc(-c3nc4ccccc4o3)cc2)C1
active: [2] 19.3 µM | [3] 3.32 µM
inactive: [1] | [6]

CCn1cc(C(=O)O)c(=O)c2cc(F)c(N3CCNC(C)C3)c(F)c21 (centres undefined)
inactive: [1] | [2] | [3] | [4] | [5] | [11]

CO[C@@H]1[C@H](N(C)C(=O)c2ccccc2)C[C@H]2O[C@]1(C)n1c3ccccc3c3c4c(c5c6ccccc6n2c5c31)C(=O)NC4
inactive: [3] | [11] | [7] | [10] | [17] | [18]
active: [1] 1.32 µM | [2] 2.17 µM | [4] 743 nM | [12] 3.29 µM

O=C1CCc2cc(OCCCCc3nnnn3C3CCCCC3)ccc2N1
inactive: [1] | [2] | [3] | [4] | [5] | [11]

NC(=O)c1ccc(I)c([N+](=O)[O-])c1
active: [19] 55.1 µM | [9] 39 µM | [18] 43.7 µM
not listed: [5] | [7] | [11] | [12]
inactive: all other assays above

NS(=O)(=O)c1cc2c(cc1Cl)NC=NS2(=O)=O
inactive: [1] | [2] | [3] | [4] | [5] | [11]

CC(C)(Sc1ccc(CCN(CCCCC2CCCCC2)C(=O)NC2CCCCC2)cc1)C(=O)O
inactive: [1] | [2] | [5]

Cc1ccc(N(CC2=NCCN2)c2cccc(O)c2)cc1
inactive: [1] | [3] | [4] | [5] | [11]
active: [2] 27.3 µM and 30.9 µM

O=C(C=Cc1ccc(/C=C/C(=O)Nc2ccc(C3=NCCN3)cc2)cc1)Nc1ccc(C2=NCCN2)cc1
inactive: [1] | [2] | [3] | [4] | [5] | [11]
